About 7,900 targets were measured; listed, in parts, are those with a hit and a random draw of the rest. About 0.6% of all pairs of compound and target were hits.
Columns and labels:
Assay in all cases: log2 fold change, soluble protein after heating vs DMSO (PISA); higher = thermal stabilisation; K562 cells, 10 uM, 30 min; active = over 0.2 and 3.5 SD of the protein, either way, in both replicates (recomputed)
[1] = compound: COC1=CC=C(C=C1)CN2C=CC3=C2C=C(C=C3)C(=O)NO
Procedure, shortened: (§1)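 K562 cells (2×10^6 cells/mL) were treated with 10 μM compound for 30 min, and aliquots were heated for 3 min over 48°C-58°C. Pooled aliquots were extracted in PBS with 0.5% NP-40 at 4°C, and the supernatant after 21,000xg for 90 min was measured by TMTpro 16plex LC-MS/MS with channel sums equalised. Reported thermal stability, relative to control samples and from duplicates, is a log2 fold change.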

filanesib = compound: CON(C)C(=O)N1N=C(c2cc(F)ccc2F)S[C@@]1(CCCN)c1ccccc1 [filanesib]
Procedure, shortened: as §1

zotarolimus = compound: CO[C@H]1C[C@@H]2CC[C@@H](C)[C@@](O)(O2)C(=O)C(=O)N2CCCC[C@H]2C(=O)O[C@H]([C@H](C)C[C@@H]2CC[C@H](n3cnnn3)[C@H](OC)C2)CC(=O)[C@H](C)/C=C(\C)[C@@H](O)[C@@H](OC)C(=O)[C@H](C)C[C@H](C)/C=C/C=C/C=C/1C [zotarolimus]
Procedure, shortened: as §1

idasanutlin = compound: COc1cc(C(=O)O)ccc1NC(=O)[C@@H]1N[C@@H](CC(C)(C)C)[C@](C#N)(c2ccc(Cl)cc2F)[C@H]1c1cccc(Cl)c1F [idasanutlin]
Procedure, shortened: as §1

alisertib = compound: COc1cc(Nc2ncc3c(n2)-c2ccc(Cl)cc2C(c2c(F)cccc2OC)=NC3)ccc1C(=O)O [alisertib]
Procedure, shortened: as §1

[2] = compound: COc1cc2nc(-c3cc(F)ccc3O)nc(N[C@@H]3CNC[C@H]3C(C)(C)O)c2cc1OC
Procedure, shortened: as §1

gefitinib = compound: COc1cc2ncnc(Nc3ccc(F)c(Cl)c3)c2cc1OCCCN1CCOCC1 [gefitinib]
Procedure, shortened: as §1

[3] = compound: COc1cccc2cc(-c3nc([C@H]4CC[C@H](C(=O)O)CC4)n4ncnc(N)c34)[nH]c12
Procedure, shortened: as §1

lapatinib = compound: CS(=O)(=O)CCNCc1ccc(-c2ccc3ncnc(Nc4ccc(OCc5cccc(F)c5)c(Cl)c4)c3c2)o1 [lapatinib]
Procedure, shortened: as §1

pictilisib = compound: CS(=O)(=O)N1CCN(Cc2cc3nc(-c4cccc5[nH]ncc45)nc(N4CCOCC4)c3s2)CC1 [pictilisib]
Procedure, shortened: as §1

[4] = compound: CS(=O)(=O)c1ccc(-c2cnc(N)c(C(=O)Nc3ccccc3)n2)cc1
Procedure, shortened: as §1

crizotinib = compound: C[C@@H](Oc1cc(-c2cnn(C3CCNCC3)c2)cnc1N)c1c(Cl)ccc(F)c1Cl [crizotinib]
Procedure, shortened: as §1

[5] = compound: C[C@@H]1COCCN1C2=NC(=NC(=C2)C3(CC3)S(=O)(=O)C)C4=C5C=CNC5=CC=C4
Procedure, shortened: as §1

[6] = compound: C[C@H](C1=CC=C(C=C1)C(=O)NC2=C3C=CNC3=NC=C2)N
Procedure, shortened: as §1

duvelisib = compound: C[C@H](Nc1ncnc2nc[nH]c12)c1cc2cccc(Cl)c2c(=O)n1-c1ccccc1 [duvelisib]
Procedure, shortened: as §1

gandotinib = compound: Cc1cc(Nc2cc(CN3CCOCC3)c3nc(C)c(Cc4ccc(Cl)cc4F)n3n2)n[nH]1 [gandotinib]
Procedure, shortened: as §1

tozasertib = compound: Cc1cc(Nc2cc(N3CCN(C)CC3)nc(Sc3ccc(NC(=O)C4CC4)cc3)n2)n[nH]1 [tozasertib]
Procedure, shortened: as §1

[7] = compound: Cc1cc(SCc2sc(-c3ccc(C(F)(F)F)cc3)nc2C)ccc1OCC(=O)O
Procedure, shortened: as §1

doramapimod = compound: Cc1ccc(-n2nc(C(C)(C)C)cc2NC(=O)Nc2ccc(OCCN3CCOCC3)c3ccccc23)cc1 [doramapimod]
Procedure, shortened: as §1

ispinesib = compound: Cc1ccc(C(=O)N(CCCN)[C@@H](c2nc3cc(Cl)ccc3c(=O)n2Cc2ccccc2)C(C)C)cc1 [ispinesib]
Procedure, shortened: as §1

Measured: log2 fold change

PTPA (UniProt Q15257)
inactive: [1] -0.015 | filanesib -0.022 | zotarolimus 0.02 | idasanutlin -0.064 | alisertib -0.041 | [2] 0.034 | gefitinib 0.018 | [3] 0.036 | lapatinib 0.012 | pictilisib 0.02 | [4] -0.001 | crizotinib 0.028 | [5] 0.074 | [6] -0.117 | duvelisib 0.052 | gandotinib -0.037 | tozasertib 0.024 | [7] 0.013 | doramapimod -0.001 | ispinesib 0.091

PDE12 (UniProt Q6L8Q7)
inactive: filanesib -0.052 | zotarolimus 0.044 | idasanutlin -0.052 | alisertib -0.051 | [2] 0.014 | gefitinib -0.01 | [3] -0.003 | lapatinib -0.007 | pictilisib 0.074 | [4] 0.047 | crizotinib 0.032 | [5] 0.088 | [6] -0.133 | duvelisib 0.069 | gandotinib 0.027 | tozasertib -0.007 | [7] 0 | doramapimod -0.027 | ispinesib 0.065
active: [1] 0.359

PTGFRN (UniProt Q9P2B2)
UniProt Q9P2B2, sequence (Q9P2B2 whole entry, looked up): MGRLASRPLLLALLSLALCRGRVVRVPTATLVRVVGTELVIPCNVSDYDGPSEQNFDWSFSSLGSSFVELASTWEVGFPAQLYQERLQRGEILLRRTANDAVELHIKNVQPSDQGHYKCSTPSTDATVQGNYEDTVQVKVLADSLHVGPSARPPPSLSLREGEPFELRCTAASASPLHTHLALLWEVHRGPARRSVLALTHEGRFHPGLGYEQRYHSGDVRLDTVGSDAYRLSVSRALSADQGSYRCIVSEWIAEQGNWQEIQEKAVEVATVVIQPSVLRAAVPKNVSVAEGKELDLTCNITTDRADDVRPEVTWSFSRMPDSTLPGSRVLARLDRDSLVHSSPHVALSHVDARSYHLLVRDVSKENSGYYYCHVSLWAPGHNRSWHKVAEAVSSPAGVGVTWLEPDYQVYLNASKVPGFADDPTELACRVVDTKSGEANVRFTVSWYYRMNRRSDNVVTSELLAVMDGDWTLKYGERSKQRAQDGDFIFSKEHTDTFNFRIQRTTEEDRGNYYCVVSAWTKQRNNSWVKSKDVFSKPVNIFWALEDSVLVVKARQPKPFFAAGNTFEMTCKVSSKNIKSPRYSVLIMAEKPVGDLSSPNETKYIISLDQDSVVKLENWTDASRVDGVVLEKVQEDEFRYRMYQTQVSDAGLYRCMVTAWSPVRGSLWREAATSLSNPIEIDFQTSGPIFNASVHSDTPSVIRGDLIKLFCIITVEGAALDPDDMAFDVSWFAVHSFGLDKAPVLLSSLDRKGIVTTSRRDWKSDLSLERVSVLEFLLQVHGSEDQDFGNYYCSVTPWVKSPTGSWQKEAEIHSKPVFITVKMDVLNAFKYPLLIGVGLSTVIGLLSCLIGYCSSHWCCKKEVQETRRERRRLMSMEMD
inactive: [1] 0.006 | filanesib 0.129 | zotarolimus -0.021 | idasanutlin 0.073 | alisertib 0.01 | [2] 0.139 | gefitinib 0.025 | [3] 0.124 | lapatinib 0.036 | pictilisib 0.122 | [4] 0.068 | crizotinib 0.057 | [5] 0.063 | [6] -0.003 | duvelisib 0.122 | gandotinib -0.023 | tozasertib -0.101 | [7] -0.065 | doramapimod 0.001 | ispinesib 0.165

PRKCD (UniProt Q05655)
UniProt Q05655, sequence (Q05655 whole entry, looked up): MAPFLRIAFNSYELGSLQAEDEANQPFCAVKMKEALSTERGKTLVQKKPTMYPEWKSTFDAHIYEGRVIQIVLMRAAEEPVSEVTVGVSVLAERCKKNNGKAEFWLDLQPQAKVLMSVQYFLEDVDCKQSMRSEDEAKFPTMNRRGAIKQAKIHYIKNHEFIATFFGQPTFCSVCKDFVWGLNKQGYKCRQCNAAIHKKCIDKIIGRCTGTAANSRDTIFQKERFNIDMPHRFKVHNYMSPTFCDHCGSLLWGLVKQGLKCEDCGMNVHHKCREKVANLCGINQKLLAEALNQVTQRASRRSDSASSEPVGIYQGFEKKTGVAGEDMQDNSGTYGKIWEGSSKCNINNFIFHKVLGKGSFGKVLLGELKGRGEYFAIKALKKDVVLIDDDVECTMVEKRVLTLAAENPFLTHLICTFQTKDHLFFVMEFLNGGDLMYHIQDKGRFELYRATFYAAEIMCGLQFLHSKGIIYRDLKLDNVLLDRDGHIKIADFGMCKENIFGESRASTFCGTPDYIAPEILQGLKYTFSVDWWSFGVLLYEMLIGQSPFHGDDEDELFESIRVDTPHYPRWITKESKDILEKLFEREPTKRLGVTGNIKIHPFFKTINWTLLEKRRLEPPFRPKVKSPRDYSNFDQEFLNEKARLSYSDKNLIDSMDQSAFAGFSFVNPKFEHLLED
inactive: [1] -0.019 | filanesib -0.004 | zotarolimus 0.032 | idasanutlin -0.017 | alisertib 0.037 | [2] -0.003 | gefitinib -0.002 | [3] 0.074 | lapatinib 0.02 | pictilisib 0.026 | [4] 0.05 | crizotinib -0.008 | [5] 0.053 | [6] -0.215 | duvelisib 0.009 | gandotinib -0.056 | tozasertib -0.006 | [7] 0.007 | doramapimod 0.005 | ispinesib -0.007

PGM3 isoform 4 (UniProt O95394)
inactive: [1] 0.052 | filanesib -0.135 | zotarolimus 0.007 | idasanutlin -0.079 | alisertib -0.007 | [2] 0 | gefitinib -0.028 | [3] -0.01 | lapatinib -0.014 | pictilisib -0.047 | [4] 0.025 | crizotinib -0.098 | [5] 0.04 | [6] -0.024 | duvelisib 0.043 | gandotinib -0.034 | tozasertib -0.019 | [7] 0.108 | doramapimod 0.016 | ispinesib -0.09

PCGF2 (UniProt P35227)
UniProt P35227, sequence (P35227 whole entry, looked up): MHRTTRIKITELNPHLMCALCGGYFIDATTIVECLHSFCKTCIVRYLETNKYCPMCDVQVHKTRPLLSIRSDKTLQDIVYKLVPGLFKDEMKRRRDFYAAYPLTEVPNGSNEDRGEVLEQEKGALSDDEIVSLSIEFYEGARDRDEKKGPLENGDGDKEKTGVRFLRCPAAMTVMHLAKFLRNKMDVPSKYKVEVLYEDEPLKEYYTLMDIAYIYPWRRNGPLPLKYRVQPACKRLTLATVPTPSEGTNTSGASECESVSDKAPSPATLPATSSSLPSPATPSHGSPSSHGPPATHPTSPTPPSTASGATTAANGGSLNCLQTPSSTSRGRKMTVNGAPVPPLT
inactive: [1] -0.039 | filanesib 0.055 | zotarolimus 0.03 | idasanutlin -0.008 | alisertib 0.036 | [2] 0.11 | gefitinib 0.021 | [3] 0.018 | lapatinib -0.058 | pictilisib -0.02 | [4] 0.041 | crizotinib 0.01 | [5] 0.075 | [6] 0.087 | duvelisib 0.124 | gandotinib 0.121 | tozasertib 0.015 | [7] 0.15 | doramapimod -0.089 | ispinesib 0.021

PRPF3 (UniProt O43395)
UniProt O43395, sequence (O43395 whole entry, looked up): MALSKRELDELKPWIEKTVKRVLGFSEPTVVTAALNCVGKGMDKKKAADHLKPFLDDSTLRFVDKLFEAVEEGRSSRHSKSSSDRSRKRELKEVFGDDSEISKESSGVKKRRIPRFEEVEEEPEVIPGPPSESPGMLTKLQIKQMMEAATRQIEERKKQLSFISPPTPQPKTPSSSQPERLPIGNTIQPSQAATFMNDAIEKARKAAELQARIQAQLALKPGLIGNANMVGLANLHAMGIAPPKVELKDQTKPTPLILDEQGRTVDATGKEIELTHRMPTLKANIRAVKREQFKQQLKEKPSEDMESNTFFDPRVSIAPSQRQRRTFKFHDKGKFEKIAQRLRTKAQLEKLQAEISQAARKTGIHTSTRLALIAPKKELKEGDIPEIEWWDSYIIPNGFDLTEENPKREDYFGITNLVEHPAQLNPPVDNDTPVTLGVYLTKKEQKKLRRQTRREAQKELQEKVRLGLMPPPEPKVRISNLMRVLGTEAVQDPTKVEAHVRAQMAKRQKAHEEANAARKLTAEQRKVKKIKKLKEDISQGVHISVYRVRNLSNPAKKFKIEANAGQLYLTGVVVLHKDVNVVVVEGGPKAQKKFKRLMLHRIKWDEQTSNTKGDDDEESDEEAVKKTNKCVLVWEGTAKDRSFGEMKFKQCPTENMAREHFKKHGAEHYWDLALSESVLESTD
inactive: [1] 0.18 | filanesib -0.038 | zotarolimus -0.048 | idasanutlin -0.029 | alisertib 0.031 | [2] -0.07 | gefitinib 0.06 | [3] 0.072 | lapatinib -0.02 | pictilisib -0.022 | [4] 0.009 | crizotinib -0.025 | [5] 0.114 | [6] 0.193 | duvelisib 0.053 | gandotinib -0.067 | tozasertib 0.007 | [7] 0.174 | doramapimod -0.024 | ispinesib 0.025

POLR3D (UniProt P05423)
UniProt P05423, sequence (P05423 whole entry, looked up): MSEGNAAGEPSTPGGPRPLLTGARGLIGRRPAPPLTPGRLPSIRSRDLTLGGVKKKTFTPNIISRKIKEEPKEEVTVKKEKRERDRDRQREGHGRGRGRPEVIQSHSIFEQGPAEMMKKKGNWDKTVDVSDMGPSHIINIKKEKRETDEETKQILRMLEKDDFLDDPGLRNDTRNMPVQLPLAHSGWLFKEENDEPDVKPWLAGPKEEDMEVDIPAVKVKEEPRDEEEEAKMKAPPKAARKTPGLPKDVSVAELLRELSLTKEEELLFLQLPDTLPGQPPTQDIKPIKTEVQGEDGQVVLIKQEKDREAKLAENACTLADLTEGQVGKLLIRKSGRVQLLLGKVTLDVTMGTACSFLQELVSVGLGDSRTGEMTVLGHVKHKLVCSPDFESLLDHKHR
active: idasanutlin 0.574
inactive: [1] -0.014 | filanesib 0.041 | zotarolimus 0.065 | alisertib -0.091 | [2] -0.017 | gefitinib 0.036 | [3] -0.136 | lapatinib -0.001 | pictilisib 0.013 | [4] 0.088 | crizotinib -0.035 | [5] -0.064 | [6] 0.112 | duvelisib 0.011 | gandotinib -0.056 | tozasertib -0.063 | [7] -0.085 | doramapimod 0.022 | ispinesib -0.05

PELO (UniProt Q9BRX2)
UniProt Q9BRX2, sequence (Q9BRX2 whole entry, looked up): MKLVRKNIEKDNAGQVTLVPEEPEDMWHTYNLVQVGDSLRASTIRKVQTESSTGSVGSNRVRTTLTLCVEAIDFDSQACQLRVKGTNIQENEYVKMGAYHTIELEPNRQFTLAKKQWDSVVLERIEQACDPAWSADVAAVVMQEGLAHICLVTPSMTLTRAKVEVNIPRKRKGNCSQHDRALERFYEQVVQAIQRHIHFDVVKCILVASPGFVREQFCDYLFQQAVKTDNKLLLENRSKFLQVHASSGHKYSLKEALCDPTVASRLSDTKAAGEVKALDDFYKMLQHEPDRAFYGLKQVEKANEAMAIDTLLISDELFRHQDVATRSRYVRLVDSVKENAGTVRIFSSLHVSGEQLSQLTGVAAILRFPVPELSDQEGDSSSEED
inactive: [1] 0.001 | filanesib 0.128 | zotarolimus 0.158 | idasanutlin -0.024 | alisertib 0.489 | [2] 0.053 | gefitinib 0.009 | [3] 0.001 | lapatinib -0.06 | pictilisib -0.111 | [4] 0.026 | crizotinib -0.15 | [5] -0.037 | [6] 0.158 | duvelisib 0.011 | gandotinib -0.096 | tozasertib 0.001 | [7] 0.07 | doramapimod 0.077 | ispinesib -0.336

PCNT (UniProt O95613)
inactive: [1] -0.228 | filanesib 0.006 | zotarolimus -0.001 | idasanutlin 0.075 | alisertib 0.02 | [2] 0.055 | gefitinib 0.085 | [3] 0.257 | lapatinib -0.174 | pictilisib 0.285 | [4] 0.119 | crizotinib 0.023 | [5] 0.09 | [6] 0.153 | duvelisib -0.003 | gandotinib 0.06 | tozasertib 0.032 | [7] -0.006 | doramapimod -0.023 | ispinesib -0.099

PSMB4 (UniProt P28070)
UniProt P28070, sequence (P28070 whole entry, looked up): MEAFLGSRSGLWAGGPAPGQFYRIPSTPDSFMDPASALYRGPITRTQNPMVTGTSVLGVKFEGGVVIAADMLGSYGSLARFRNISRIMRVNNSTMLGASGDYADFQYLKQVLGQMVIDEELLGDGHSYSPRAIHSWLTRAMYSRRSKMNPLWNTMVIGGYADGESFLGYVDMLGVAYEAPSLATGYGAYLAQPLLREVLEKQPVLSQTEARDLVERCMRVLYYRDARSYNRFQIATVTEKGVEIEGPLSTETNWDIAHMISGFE
inactive: [1] -0.033 | filanesib 0.034 | zotarolimus -0.011 | idasanutlin -0.012 | alisertib -0.031 | [2] -0.074 | gefitinib -0.038 | [3] 0.005 | lapatinib 0.03 | pictilisib -0.026 | [4] 0.014 | crizotinib 0.03 | [5] -0.09 | [6] 0.064 | duvelisib -0.04 | gandotinib 0.08 | tozasertib -0.002 | [7] -0.018 | doramapimod 0.021 | ispinesib 0.015

PPP6R1 (UniProt Q9UPN7)
UniProt Q9UPN7, sequence (Q9UPN7 whole entry, looked up): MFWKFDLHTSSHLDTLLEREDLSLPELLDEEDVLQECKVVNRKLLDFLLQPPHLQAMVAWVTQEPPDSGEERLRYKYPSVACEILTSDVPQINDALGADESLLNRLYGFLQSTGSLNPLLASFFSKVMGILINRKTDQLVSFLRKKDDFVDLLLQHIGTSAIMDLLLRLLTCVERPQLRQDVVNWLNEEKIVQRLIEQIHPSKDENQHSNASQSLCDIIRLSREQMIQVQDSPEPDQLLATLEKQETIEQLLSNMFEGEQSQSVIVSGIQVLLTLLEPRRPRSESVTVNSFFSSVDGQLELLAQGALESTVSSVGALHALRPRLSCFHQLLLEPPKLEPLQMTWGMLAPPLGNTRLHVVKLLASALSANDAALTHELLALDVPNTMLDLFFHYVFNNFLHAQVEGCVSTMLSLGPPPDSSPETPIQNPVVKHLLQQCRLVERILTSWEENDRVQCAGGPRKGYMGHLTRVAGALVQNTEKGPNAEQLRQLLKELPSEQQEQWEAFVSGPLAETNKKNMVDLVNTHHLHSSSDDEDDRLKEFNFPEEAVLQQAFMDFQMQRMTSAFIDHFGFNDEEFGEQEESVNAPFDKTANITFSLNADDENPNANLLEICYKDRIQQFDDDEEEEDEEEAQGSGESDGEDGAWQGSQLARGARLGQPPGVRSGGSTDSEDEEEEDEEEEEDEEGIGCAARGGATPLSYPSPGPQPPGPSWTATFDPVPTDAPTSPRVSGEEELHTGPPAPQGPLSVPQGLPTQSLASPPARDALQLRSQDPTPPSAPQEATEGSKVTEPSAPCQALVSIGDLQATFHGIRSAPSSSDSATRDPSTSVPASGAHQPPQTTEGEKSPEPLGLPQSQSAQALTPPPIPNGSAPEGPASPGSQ
inactive: [1] -0.002 | filanesib -0.072 | zotarolimus -0.005 | idasanutlin -0.032 | alisertib -0.098 | [2] -0.055 | gefitinib 0.012 | [3] 0.014 | lapatinib 0.016 | pictilisib 0 | [4] -0.013 | crizotinib -0.018 | [5] 0.125 | [6] 0.012 | duvelisib 0.027 | gandotinib -0.078 | tozasertib 0.084 | [7] -0.01 | doramapimod 0.01 | ispinesib -0.002

PARP1 (UniProt P09874)
inactive: [1] 0.091 | filanesib -0.043 | zotarolimus 0.048 | idasanutlin -0.047 | alisertib 0.039 | [2] 0.147 | gefitinib 0.062 | [3] -0.062 | lapatinib -0.082 | pictilisib 0.008 | [4] 0.088 | crizotinib 0.037 | [5] 0.007 | [6] 0.012 | duvelisib 0.102 | gandotinib -0.029 | tozasertib 0.08 | [7] 0.165 | doramapimod -0.065 | ispinesib -0.126

PTGR2 (UniProt Q8N8N7)
UniProt Q8N8N7, sequence (Q8N8N7 whole entry, looked up): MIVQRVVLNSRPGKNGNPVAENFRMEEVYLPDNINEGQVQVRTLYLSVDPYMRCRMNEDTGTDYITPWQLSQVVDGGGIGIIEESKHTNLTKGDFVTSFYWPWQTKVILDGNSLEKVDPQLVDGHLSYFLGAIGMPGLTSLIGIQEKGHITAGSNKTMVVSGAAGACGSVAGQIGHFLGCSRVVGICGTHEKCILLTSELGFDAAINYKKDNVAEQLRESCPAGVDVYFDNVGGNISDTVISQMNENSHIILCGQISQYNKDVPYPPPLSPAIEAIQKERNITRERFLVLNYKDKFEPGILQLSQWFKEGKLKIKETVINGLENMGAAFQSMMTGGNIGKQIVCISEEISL
inactive: [1] -0.13 | filanesib -0.155 | zotarolimus 0.195 | idasanutlin 0.122 | alisertib -0.03 | [2] -0.04 | gefitinib 0.035 | [3] 0 | lapatinib 0.125 | pictilisib 0.313 | [4] 0.097 | crizotinib -0.075 | [5] 0.045 | [6] 0.112 | duvelisib 0.049 | gandotinib 0.192 | tozasertib 0 | [7] -0.185 | doramapimod 0.223 | ispinesib 0.013

PRCP (UniProt P42785)
inactive: [1] 0.009 | filanesib -0.038 | zotarolimus -0.007 | idasanutlin -0.055 | alisertib -0.013 | [2] -0.074 | gefitinib 0.029 | [3] 0.065 | lapatinib -0.014 | pictilisib 0.019 | [4] 0.012 | crizotinib -0.078 | [5] -0.088 | [6] -0.037 | duvelisib 0.045 | gandotinib 0.006 | tozasertib 0.036 | [7] -0.037 | doramapimod -0.034 | ispinesib -0.096

PRG4 (UniProt Q92954)
inactive: [1] 0.17 | filanesib 0.081 | idasanutlin 0.174 | alisertib 0.01 | gefitinib 0.034 | [3] 0.229 | pictilisib -0.062 | [4] 0.08 | crizotinib -0.19 | [5] -0.014 | [6] 0.023 | duvelisib -0.145 | gandotinib 0.098 | tozasertib 0.167 | [7] 0.004 | doramapimod -0.229 | ispinesib -0.114
active: zotarolimus -0.955

From the supplement of paper PMC10849652
